We go through 52 molecules from PubChem BioAssay AID1835 (Johns Hopkins Ion Channel Center, 2009).

About 750 (31%) of roughly 2,400 compounds were called active.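 How the source made its calls: active means median signal gain over dofetilide-blocked control wells reaching their mean plus 3 SD, so readout 1 at least 0; inactive means the rest.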 The list shows a part of the results.

Sequence of Voltage-gated inwardly rectifying potassium channel KCNH2 (Homo sapiens) (Q12809 whole entry, looked up): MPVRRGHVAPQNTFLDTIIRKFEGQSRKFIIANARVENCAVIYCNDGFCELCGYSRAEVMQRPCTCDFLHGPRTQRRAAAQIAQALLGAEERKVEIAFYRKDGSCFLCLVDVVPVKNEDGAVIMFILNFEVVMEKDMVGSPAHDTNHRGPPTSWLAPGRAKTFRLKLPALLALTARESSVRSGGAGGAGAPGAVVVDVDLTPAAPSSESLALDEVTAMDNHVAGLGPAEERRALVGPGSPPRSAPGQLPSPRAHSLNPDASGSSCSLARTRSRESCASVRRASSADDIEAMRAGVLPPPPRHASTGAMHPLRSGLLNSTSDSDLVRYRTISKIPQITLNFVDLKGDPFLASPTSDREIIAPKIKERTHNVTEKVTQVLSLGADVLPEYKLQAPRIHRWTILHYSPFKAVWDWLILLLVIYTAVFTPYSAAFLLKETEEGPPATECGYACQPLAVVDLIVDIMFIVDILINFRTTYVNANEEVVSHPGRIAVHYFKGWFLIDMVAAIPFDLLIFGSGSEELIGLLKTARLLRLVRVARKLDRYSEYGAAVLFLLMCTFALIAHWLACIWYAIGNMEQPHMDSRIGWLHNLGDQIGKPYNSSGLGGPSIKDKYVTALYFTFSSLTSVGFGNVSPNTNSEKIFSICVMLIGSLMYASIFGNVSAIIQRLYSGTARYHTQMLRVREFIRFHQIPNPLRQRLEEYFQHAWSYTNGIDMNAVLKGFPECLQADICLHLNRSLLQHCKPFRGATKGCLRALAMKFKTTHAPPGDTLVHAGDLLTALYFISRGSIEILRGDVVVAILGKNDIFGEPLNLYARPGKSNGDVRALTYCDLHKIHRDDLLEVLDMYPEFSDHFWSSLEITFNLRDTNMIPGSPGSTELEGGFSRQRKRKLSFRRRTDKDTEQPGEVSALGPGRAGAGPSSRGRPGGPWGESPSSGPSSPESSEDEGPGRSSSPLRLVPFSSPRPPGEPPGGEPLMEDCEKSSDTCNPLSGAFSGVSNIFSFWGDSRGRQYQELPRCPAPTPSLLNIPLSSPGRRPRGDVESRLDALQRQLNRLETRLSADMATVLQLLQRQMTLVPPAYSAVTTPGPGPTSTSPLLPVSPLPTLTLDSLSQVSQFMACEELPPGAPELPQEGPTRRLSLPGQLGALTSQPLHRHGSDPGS

This test concerns the target Voltage-gated inwardly rectifying potassium channel KCNH2 (Homo sapiens) (UniProt Q12809). Kind of test: modulators restoring hERG flux under dofetilide – cell-based, thallium flux, duplicate retest, dofetilide IC70, confirmation (AID 1835). Conditions: hERG cell line, FluxOR thallium flux, dofetilide-blocked; at 10 µM; hits give high values.
`O=C(c1cccs1)N1CCN=C1SCc1ccccc1`: the activity increase over dofetilide control, less the hit threshold was -20% (inactive).

`O=C(CN1CCCCCCC1)Nc1cccc(Cl)c1Cl`: the activity increase over dofetilide control, less the hit threshold is -14% (inactive). Turning to `CSc1nsc(SCC(=O)Nc2ccccc2C(=O)O)n1`, the activity increase over dofetilide control, less the hit threshold was 2% (active). The same measure for `C/C(=N\NC(=O)c1ccoc1C)c1cccc2ccccc12`: -13% (inactive); for `O=C(NC(=S)Nc1ccccc1N1CCCCC1)c1cccs1`: 11% (active); for `NC(=O)CC1NC(=O)c2ccccc21` (configuration not stated): -10% (inactive). Under `CCN(CC)C(=S)NC(=O)c1ccc(Cl)cc1Cl` stands 11% (active). Consider `N#Cc1ccccc1OCCN1C(=O)c2ccccc2C1=O`, for which the activity increase over dofetilide control, less the hit threshold was -4% (inactive). The same measure for `Cc1cc(-c2nnc(SCC(=O)Nc3ccc(C(F)(F)F)cc3)n2C)no1`: -23% (inactive). The same measure for `O=C(O)Cc1cc(I)c(Oc2ccc(O)c(I)c2)c(I)c1`: 18% (active). Under `CC(=O)c1c(NC(=O)c2ccccc2)[nH]c(-c2ccccc2)nc1=S` stands 24% (active).

Regarding `CC(C)(C)c1nc(SCC(=O)N2CCCC2)c2ccccc2n1`, the activity increase over dofetilide control, less the hit threshold was -15% (inactive). The same measure for `Cc1c(C(=O)NN2CCN(C)CC2)cccc1[N+](=O)[O-]`: -16% (inactive). Regarding `CCCCc1cc(=O)oc2c(C)c(OCC(=O)NCc3ccccn3)ccc12`, the activity increase over dofetilide control, less the hit threshold is -9% (inactive). For `C=CCn1c(=S)[nH]c2sc3c(c2c1=O)CCC3`, the activity increase over dofetilide control, less the hit threshold was 27% (active).

Turning to `CC(C)C(=O)Nc1c(-c2ccccc2F)c(=O)c2ccccc2n1C`, the activity increase over dofetilide control, less the hit threshold was -6% (inactive).

`CS(=O)(=O)c1sc(C(=O)NC(=S)Nc2ccc(OC(F)(F)F)cc2)c2c1C=CCC2`: the activity increase over dofetilide control, less the hit threshold was 11% (active). Regarding `CCOC(=O)/C(C)=N/NC(=O)c1cccc([N+](=O)[O-])c1`, the activity increase over dofetilide control, less the hit threshold is 3% (active). Under `CC(C)C(=O)N(c1ccc(F)cc1)C1C=CS(=O)(=O)C1` (configuration not stated) stands -20% (inactive); under `COCCCNC(=O)CCc1nnc(Cc2ccc(-c3ccccc3)cc2)o1`, -16% (inactive).

On to `Cc1cc(NC(=O)CSc2ccc(-c3ccc(F)cc3)nn2)no1`, for which the activity increase over dofetilide control, less the hit threshold was -12% (inactive). The same measure for `Cc1ccc(NC(=S)c2nc3ccccc3s2)cc1`: 5% (active); for `CC(C)c1cccc(C(C)C)c1NC(=O)COC(=O)[C@H](C)NC(N)=O`: -11% (inactive). The same measure for `CCn1c(O)c(N=NC2=NC(=O)CS2)c2cc(C)ccc21`: -10% (inactive); for `O=S(=O)(c1ccc(F)cc1)N1CCN(c2ccc(F)cc2)CC1`: -15% (inactive). The same measure for `Cc1cc(=S)[nH]c2c(C)cccc12`: 5% (active); for `CCN(CC)c1ccc(/C=c2\sc3nnc(-c4ccccc4Cl)n3c2=O)cc1`: -11% (inactive); for `CC(C)c1ccc(OCC(=O)NN2C(=O)c3ccccc3C2=O)c(Br)c1`: -17% (inactive). Turning to `COc1cccc(-c2cc(C(F)(F)F)nc(N3CCCCC3)n2)c1`, the activity increase over dofetilide control, less the hit threshold was -17% (inactive). For `COC(=O)c1c(NC(=O)c2ccco2)sc2c1C(C(=O)OC)CC2` (configuration not stated), the activity increase over dofetilide control, less the hit threshold was -18% (inactive).

Take `O=C(NCC1CCS(=O)(=O)C1)Oc1ccccc1` (configuration not stated): the activity increase over dofetilide control, less the hit threshold was -15% (inactive). Under `CCC(=O)Nc1ccc(N2CCOCC2)c(S(=O)(=O)Nc2ccc(OC)cc2)c1` stands -26% (inactive); under `OC(CNCCc1ccc(C(F)(F)F)cc1)COc1cccc2ccccc12` (configuration not stated), -22% (inactive); under `COc1cccc(OCC(=O)NNC(=O)C(=O)Nc2cccc(C)c2)c1`, 50% (active). In the case of `O=C(NC(=S)N1CCc2ccccc21)c1ccc(Br)o1`, the activity increase over dofetilide control, less the hit threshold is 12% (active).

As for `CN(NC1OC(=O)c2ccccc21)c1ccccc1[N+](=O)[O-]` (configuration not stated), the activity increase over dofetilide control, less the hit threshold was -4% (inactive). For the molecule `N/C(=N\OS(=O)(=O)c1cccc([N+](=O)[O-])c1)c1ccncc1`, the activity increase over dofetilide control, less the hit threshold is 1% (active). The same measure for `CN(Cc1cccc(C(F)(F)F)c1)Cc1nc(-c2cnccn2)no1`: -8% (inactive); for `S=c1[nH]nc(-c2n[nH]c3c2CCC3)n1/N=C/C=C/c1ccccc1`: -27% (inactive). Under `CC(=O)c1c(N2CCCC2)[nH]c(-c2ccccc2)nc1=S` stands -1% (inactive); under `Cc1nnc(SCC2=C(C(=O)O)N3C(=O)C(NC(=O)Cn4nc(C(F)F)cc4C)C3SC2)s1` (configuration not stated), -5% (inactive); under `Cc1ccc(NC(=O)C(=O)NNC(=O)c2cccs2)cc1`, 74% (active).

For `C=CCNC(=O)c1ccccc1NC(=O)COc1ccc(OC)cc1`, the activity increase over dofetilide control, less the hit threshold was -2% (inactive). The same measure for `CCCn1c(O)c(N=NC(=O)c2ccco2)c2ccccc21`: 17% (active); for `C=CCNC(=O)CC(=O)N/N=C/c1cccs1`: 0% (inactive).

Consider `O=C(COC(=O)c1ccc(Br)o1)NC1CCCCC1`, for which the activity increase over dofetilide control, less the hit threshold is -6% (inactive).

Take `O=c1c2ccccc2nc(-c2cccc(Cl)c2)n1O`: the activity increase over dofetilide control, less the hit threshold was 39% (active). Turning to `CN(C)CCNc1ncnc2c1sc1nc(N3CCCC3)c3c(c12)CC(C)(C)OC3`, the activity increase over dofetilide control, less the hit threshold was -10% (inactive).

On to `O=C(CCc1nc(-c2ccccc2)no1)N1CCCC1`, for which the activity increase over dofetilide control, less the hit threshold was -20% (inactive).

On to `NC(=O)Cn1c2[n+](c3ccccc31)CC(O)CS2` (configuration not stated), for which the activity increase over dofetilide control, less the hit threshold is -24% (inactive). The same measure for `O=C(NCCOC(=O)c1ccc([N+](=O)[O-])cc1)c1cccnc1`: -4% (inactive); for `CC1CCCCC1NC(=S)NC(=O)c1sc2ccccc2c1Cl` (configuration not stated): 5% (active).
